# Shown are actives, neighbours in structure and some others; about 4.4% of the full set was active somewhere.
# USP1 inh – Inhibitors of USP1/UAF1: Primary Screen. Potency, µM (series often up to 57.1 µM), for the others: top-dose activity change, negative = inhibition, actives largely listed as inhibitors. 0.23% of 390,000 active. Ubiquitin carboxyl-terminal hydrolase 1 (Homo sapiens), O94782. recombinant USP1/UAF1, Ub-Rhodamine cleavage fluorescence. AID 743255, 2014; active = well fitted inhibition curve with a large enough effect; inconclusive = small, poorly fitted or top-dose-only effect; inactive = no such curve, though single readings can be large or run the other way; also: potency is read from the fitted curve at half-maximal effect; % is scaled to controls: 0 for no effect and ±100 for the full control effect; nearly all actives have a fitted effect of over 60% in size
# Target sequence (O94782 whole entry, looked up): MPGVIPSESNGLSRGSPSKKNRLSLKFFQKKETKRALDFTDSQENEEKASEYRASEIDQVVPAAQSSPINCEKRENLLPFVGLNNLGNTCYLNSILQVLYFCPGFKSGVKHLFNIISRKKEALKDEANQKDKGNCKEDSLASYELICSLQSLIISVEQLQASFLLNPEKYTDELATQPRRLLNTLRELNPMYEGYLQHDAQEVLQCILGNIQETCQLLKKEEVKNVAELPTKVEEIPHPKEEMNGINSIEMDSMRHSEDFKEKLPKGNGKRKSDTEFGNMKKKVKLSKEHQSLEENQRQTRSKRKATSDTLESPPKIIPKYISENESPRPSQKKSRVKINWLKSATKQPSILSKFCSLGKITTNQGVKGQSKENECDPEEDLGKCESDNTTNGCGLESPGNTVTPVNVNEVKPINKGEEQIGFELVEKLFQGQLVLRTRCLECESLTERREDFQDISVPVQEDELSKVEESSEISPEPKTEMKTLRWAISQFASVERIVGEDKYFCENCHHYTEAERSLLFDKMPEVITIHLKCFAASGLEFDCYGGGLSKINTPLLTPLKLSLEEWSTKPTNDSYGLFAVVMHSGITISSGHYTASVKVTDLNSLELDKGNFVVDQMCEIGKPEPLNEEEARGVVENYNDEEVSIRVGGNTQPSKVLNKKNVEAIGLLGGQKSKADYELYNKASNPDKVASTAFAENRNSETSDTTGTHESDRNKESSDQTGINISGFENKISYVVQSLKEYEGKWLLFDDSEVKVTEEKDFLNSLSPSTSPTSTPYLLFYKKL
#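 High-throughput fluorogenic screen: 1nM USP1/UAF1 complex, Ub-Rho substrate 150nM final, 50mM HEPES pH 7.8 with 0.5mM EDTA, 0.1 mg/ml BSA, 1mM TCEP and 0.01% Tween-20.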
# D1 potentiator – Potentiators of Human D1 Dopamine Receptor: qHTS | D(1A) dopamine receptor (Homo sapiens), P21728 | HEK293 TREx D1 cells, calcium flux, dopamine EC20 potentiation | potentiation, % at 10 µM | 0.036% of 360,000 active | AID 504651, 2011; in the data active = potentiation above about 30%; also: 0% is about no effect
# D1 agonist – Allosteric Agonists of the Human D1 Dopamine Receptor: qHTS; D(1A) dopamine receptor (Homo sapiens), P21728; HEK293 T-REx D1 cells, calcium flux, agonist mode; activation, % at 2 µM; 1% of 360,000 active; AID 504660, 2011; also: 0% is about no effect
#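 Tetracycline-induced HEK293 TREx D1 cells, force-coupled to calcium signalling, were dye-loaded with a no-wash calcium kit. Compound was pin-added after a 10 s baseline. Fluorescence was read kinetically at 1 cycle/s for 180 s, with calcium rises flagged as agonism.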
# D1 antag – Antagonist of Human D 1 Dopamine Receptor: qHTS; D(1A) dopamine receptor (Homo sapiens), P21728; HEK293 TREx D1 cells, calcium flux, dopamine EC80; stronger effect = lower value; activity change, negative = inhibition, % at 10 µM; 3.2% of 360,000 active; AID 504652, 2011; in the data active = activity change below about -30%; also: % is scaled to controls: 0 for no effect and ±100 for the full control effect
#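 Cells carrying a force-coupled, tetracycline-inducible human D1 receptor report calcium flux. Each well gets a 10 s baseline, compound with 180 s monitoring, then an EC80 dopamine stimulus with a second 180 s kinetic read.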
# TRHR agonist – qHTS for Small Molecule Agonists and Allosteric Enhancers of Human TRH Receptor: Primary Screen for Agonists | 0.18% of 360,000 active | activation, % at 2 µM | TRHR cells, calcium flux fluo-8, FDSS agonist mode | Thyrotropin-releasing hormone receptor (Homo sapiens), P34981 | AID 493084, 2011; also: 0% is about no effect
#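 Read-out: compound-evoked intracellular calcium rise in TRHR cells, fluo-8 dye, kinetic FDSS fluorescence at 1 s/cycle following a 10-cycle baseline. Cells cultured overnight before dye loading (30 min–1.5 h, RT).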
# TRHR PAM – qHTS for Small Molecule Agonists and Allosteric Enhancers of Human TRH Receptor: Primary Screen for Enhancers; Thyrotropin-releasing hormone receptor (Homo sapiens), P34981; TRHR cells, fluo-8 calcium fluorescence, EC20 TRH enhancement; enhancement, % at 2 µM; 0.66% of 360,000 active; AID 493056, 2011; in the data active = enhancement above about 30%; also: 0% is about no effect
#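 TRHR-expressing cells loaded with fluo-8 calcium dye were read kinetically (ex 480/em 530) during compound addition, then stimulated with an EC20 of TRH (10 nM final). Enhancement of the Gq-mediated intracellular calcium response was scored.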
# An asterisk follows results filed as active; ? = inconclusive; nt = not tested or not shown. Rule as the data show it, unless noted: active = activation above about 30%; inactive = the rest.
SMILES,USP1 inh,D1 potentiator,D1 agonist,D1 antag,TRHR agonist,TRHR PAM
Cc1ccc(NC(=S)NCC2CCN(C(C)c3ccccc3)C2)cc1 (centres undefined),-7%,-9,5,-21,0,-7
CCOC(=O)C1CCN(c2ccc(C(N)=O)cc2[N+](=O)[O-])CC1,-4%,-4,11,-33*,0,12
O=C(Nc1nc(-c2ccccc2)nc2ccccc12)c1ccc(F)cc1,?,-7,2,-58*,1,-5
CCOc1ccc(NC2CCCCC2NS(=O)(=O)c2ccccc2)cc1 (centres undefined),-22%,22,-1,-35*,-1,0
CC(C)Cc1nnc(NC(=O)Cc2cccs2)s1,-9%,-3,1,-50*,1,1
COc1cccc(OCC(=O)NNC(=O)c2ccc3ccccc3c2O)c1,-9%,-6,9,-37*,0,-3
COc1cc(OC)cc(C(=O)Nc2nnc(NC(=S)Nc3ccccc3)s2)c1,2%,-7,1,28,1,36*
O=C(CSc1nccc(=O)[nH]1)Nc1ccc2ccccc2c1,-5%,nt,nt,nt,nt,nt
CC(C)OC(=O)c1cc(C(=O)c2cc(F)ccc2O)coc1=N,-10%,-2,12,-3,1,-2
COc1ccc(OC)c(-c2csc(NC(=O)COC(=O)C3(C)CC3(Cl)Cl)n2)c1 (centres undefined),-26%,-6,2,-48*,0,3
CC(c1ccccc1)N1CCC(CNC(=S)Nc2cccc(Cl)c2)C1 (centres undefined),-18%,-4,45*,-54*,2,3
Cc1cccc(-n2c(C)nc3cc(C(=O)NCCC4=CCCCC4)ccc32)c1,-10%,0,0,1,0,-1
COc1cc(C(=O)NC(=S)Nc2ccc3c(c2)OCO3)cc(OC)c1OC,4%,-5,0,-35*,0,3
O=[N+]([O-])c1ccc(C(=S)N2CCN(c3ccc(F)cc3)CC2)cc1,-26%,4,0,-33*,0,-2
O=S(=O)(Nc1ccc2c(c1)OCO2)c1cccc(Br)c1,-12%,-1,0,-34*,-1,0
O=C(Cc1cccs1)Nc1cccc(-c2nc3cc4ccccc4cc3[nH]2)c1,-6%,-5,0,-38*,1,-2
CCC(C(=O)Nc1ccc(S(=O)(=O)N(C)C2CCN(C)CC2)cc1)c1ccccc1 (centres undefined),-13%,-9,30*,-14,3,4
CC(=O)c1ccc(-c2csc(N3CCC(C(N)=O)CC3)n2)cc1,nt,-6,2,4,0,-3
CC1CCCCN1CCCNC(=O)c1cc(Sc2cccc(Cl)c2)nc2ccccc12 (centres undefined),-27%,-1,19,-42*,0,-3
Cc1cc(C)c2c(=O)n(CC(=O)Nc3cccc(F)c3)sc2n1,-8%,-1,12,-32*,1,0
CCCCC(=O)N1CCN(c2nc(-c3ccc(F)cc3)cs2)CC1,?,-4,2,-31*,-1,0
Cc1cc(=O)oc2c3c4c(cc12)OCCN4CCC3,-13%,4,15,8,0,5
Cc1ccc(C)c(CN2C(=O)c3ccccc3S(=O)c3ccc(C(=O)NCc4ccccc4)cc32)c1 (centres undefined),-25%,1,5,-1,1,-2
Cc1ccc(-n2c(=S)[nH]c3nc4c(cc3c2=O)COC(C)(C)C4)cc1,-14%,-10,1,-48*,0,6
COc1cc(C)nc(N(Cc2ccccc2)S(=O)(=O)c2ccccc2)n1,-11%,-8,3,-3,0,-3
SMILES,USP1 inh,D1 potentiator,D1 agonist,D1 antag,TRHR agonist,TRHR PAM
COc1cccc(-c2cc(C(F)(F)F)n3ncc(C(=O)OC(C)C)c3n2)c1,-10%,-4,2,3,2,-7
COc1cccc(CNC(=O)C(Cc2ccccc2)NS(=O)(=O)c2ccc3c(c2)oc(=O)n3C)c1 (centres undefined),-4%,-4,2,-2,0,-7
Cc1cccc(NC(=O)CS(=O)(=O)c2cccc3nsnc23)c1,-23%,-5,1,-3,-1,-4
CCCCn1c(N)c(NCC)c(=O)[nH]c1=O,-23%,5,4,2,1,1
COC(=O)c1cc2sc(C)cc2n1Cc1ccc(Br)cc1F,-19%,5,5,18,0,7
Cc1cccc(N2CCN(C3(c4ccccc4)C(=O)c4ccccc4C3=O)CC2)c1C,-25%,-3,3,-5,1,-5
COCCOC(=O)c1c(-c2ccccc2)c(-c2ccccc2)nn(C)c1=O,-4%,0,4,3,-1,1
Cc1cc(OCC(=O)Nc2cccc(S(=O)(=O)NC3=NCCCCC3)c2)ccc1Cl,-14%,-2,5,-31*,0,2
CC(CCc1ccccc1)NS(=O)(=O)c1ccccc1 (centres undefined),-12%,-3,7,-37*,-1,4
CCc1ccc(-n2c(=O)c3c4c(sc3n(Cc3cc(=O)n5c(C)cccc5n3)c2=O)CCC4)cc1,-27%,6,-2,7,0,-3
O=C(NCCNc1ccc([N+](=O)[O-])cc1C(F)(F)F)c1ccccc1,-24%,-18,6,-31*,-1,-8
COc1ccc(-c2nn3c(-c4ccccc4)nnc3s2)cc1,-11%,-2,1,-31*,-1,-9
Fc1ccc(Nc2nc(NCc3ccco3)c3ccccc3n2)cc1,-9%,-19,23,-46*,2,-4
Cc1ccc(Cl)cc1NC(=O)Cn1cc2c(n1)CCCCC2,6%,1,1,17,0,1
CCCN(CCC)CCCNC(=O)C1CCCN(Cc2nc(-c3ccc(Cl)cc3)oc2C)C1 (centres undefined),6%,-4,21,-23,0,5
Cc1cccc(NC(=O)c2ccccc2O)c1C,-10%,-8,18,-32*,2,25

# From PubChem BioAssay
